Molecules are shown by their SMILES. The whole screen tested about 410,000 compounds, of which about 18,000 (4.4%) were called active. Another 7% or so got no clear call; they are omitted. The sample as a whole holds a higher share of actives than the screen did. A number with no mark means an inactive call. Cut-off read from the data, not from the text of the source: active = activity change below about -60%; inconclusive = no clear call, values can overlap the other calls; inactive = above about -39%.
% is set by controls: 0 for no effect and ±100 for the full control effect.

The nature of the test: qHTS Assay for inhibitors of the human cytomegalovirus (HCMV). The note with it: HFF cells, HCMV-luciferase reporter, 72 h; at 57.5 µM; active compounds read low. A digest of the protocol:
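Screen run at 2 compound doses on HFFs infected with reporter HCMV, MOI 1 PFU/cell. Luciferase activity from cell lysates at 72 h post infection gave inhibition relative to buffer-only and Salinomycin wells.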
A general note: qHTS replaces the single test concentration by a dilution series.
Take `O=C(NCCCc1ccccc1)C(=O)c1c[nH]c2ccccc12`: the activity change, negative = inhibition is 21.3%.
In the case of `CN(c1cccc(NC(=O)c2ccc(CN3CCc4ccccc4C3)cc2)c1)S(C)(=O)=O` it was -74.1% (active); in that of `Cc1cc(S(=O)(=O)N2CCOCC2)ccc1OCC(=O)Nc1cccc(C(F)(F)F)c1`, -13.9%.
As for `COC(=O)c1cc(NC(=O)c2cnc(SC)nc2-c2ccccc2)cc(C(=O)OC)c1`, the activity change, negative = inhibition was 22.8%.
Next, `O=C(Nc1ccccc1N1CCCC1)c1ccc(F)c(S(=O)(=O)N2CCOCC2)c1`: -11.8%.
In the case of `CCOC(=O)c1c(S(=O)(=O)NCC(=O)Nc2ccc(Cl)c(C(F)(F)F)c2)c(C)n(C)c1C` it was -27.1%; in that of `CSc1ccccc1NC(=O)CCS(=O)(=O)c1nc(-c2cccs2)cc(C(F)(F)F)n1`, 3.11%.
In the case of `COc1cc(C(=O)N(C)Cc2cccc(OC)c2OC)ccc1OCC(=O)Nc1cccc(C(F)(F)F)c1` it was -86.1% (active); in that of `COc1ccc(S(=O)(=O)N2CCN(C(=S)NCC3CCCO3)CC2)cc1OC` (stereo not given), 4.06%.
Turning to `COc1ccc2c(c1)CCc1c(C(=O)Nc3cc(C)ccc3O)noc1-2`, the activity change, negative = inhibition was -8.9%.
In the case of `CCCS(=O)(=O)c1ncc(Cl)c(C(=O)Nc2scc(-c3ccccc3)c2C(=O)OCC)n1` it was -98.8% (active).
Take `Cc1c(CNC2CCCCC2)c(C(=O)O)c(C)n1Cc1cccc(Cl)c1`: the activity change, negative = inhibition was -85.4% (active).
Next, `CC(=O)C[C@@H](O)CC(=O)[C@H]1OC(=O)CCCCCCc2ccccc21`: 6.44%; `COCCn1c(C)cc(C(=O)COC(=O)CNC(=O)c2ccco2)c1C`: 0%; `O=C(C1CC(=O)N(c2ccc(Br)cc2)C1)N1CCCC1` (stereo not given): -23.4%.
Next, `COc1ccc(NC(=O)C2=CC(c3ccc(OC)c(OC)c3)=NS(=O)(=O)N2C)cc1`: -70.9% (active).
Next, `COc1ccc(-c2noc(-c3ccc(N4CCN(c5ccccc5)CC4)c([N+](=O)[O-])c3)n2)cc1OC`: 14.1%; `COc1ccc(C(=O)c2c3ccc([N+](=O)[O-])cc3[n+]([O-])n2CCCN)cc1`: -65.8% (active).
On to `Cn1cnc2c1c(=O)n(Cc1ccccc1C#N)c(=O)n2C`, for which the activity change, negative = inhibition was -66.7% (active).
In the case of `CC(C)Cn1c(=O)c2ccccc2n2c(-c3cccc(Cl)c3)nnc12` it was 2.19%.
Next, `CCSc1nnc(NC(=O)c2cc(=O)c3cc(C)c(C)cc3o2)s1`: 1.6%.
Next, `COc1ccc(C(=O)COC(=O)CN2C(=O)C3CC=CCC3C2=O)c(OC)c1` (stereo not given): -5.28%; `COc1ccc(CNC(=O)Cn2nnc(-c3ccccc3F)n2)cc1`: -0.694%.
As for `O=C(CCSCc1ccccc1F)N1CCN(c2ccc(Cl)cc2)CC1`, the activity change, negative = inhibition is -29.1%.
Next, `CO/N=C/CC(=O)c1ccc(OC)cc1`: -35.1%; `Cc1c(C(=O)NCc2ccccc2Br)oc2ccc3c(c12)C(=O)CC(C)(C)O3`: -2.86%; `COc1ccc(-c2cc(C(=O)Nc3sc4c(c3C(N)=O)CCCC4)no2)cc1`: 21.3%.
In the case of `COc1cccc2cc(C(=O)NCc3ccc(C)cc3)c(=N)oc12`, the activity change, negative = inhibition is -3.52%.
Turning to `COc1ccccc1Nc1ncc(C(C)=O)c(C)n1`, the activity change, negative = inhibition was 16.2%.
Next, `Cc1cc(C(=O)COC(=O)c2cccs2)c(C)n1-c1c(C)n(C)n(-c2ccccc2)c1=O`: -1.04%.
In the case of `CCOC(=O)c1cnc2ccc(F)cc2c1Nc1ccc2c(c1)OCCO2` it was -76.3% (active).
In the case of `CN(CC(=O)Nc1cccc(C(F)(F)F)c1)S(=O)(=O)c1cccs1` it was 20.2%; in that of `O=C1[C@@H]2C(Cc3ccc(O)cc3)NC3(C(=O)Nc4ccc(F)cc43)[C@@H]2C(=O)N1c1ccc(F)cc1` (stereo not given in full), 5.54%.
Regarding `O=C(CCc1c[nH]c2ccccc12)NCCOc1ccccc1`, the activity change, negative = inhibition was -2.62%.
With `COc1ccc(NC(=O)CN2C(=O)C(c3ccccc3)=NC23CCCCCC3)cc1OC`, the activity change, negative = inhibition is -13.9%.
Next, `COc1c(Cl)cc(Cl)cc1C(=O)Nc1cccc2cccnc12`: 33.4%; `CCN(CC)c1ccc2oc(=O)c(C)nc2c1`: -70.4% (active).
In the case of `COc1ccc(CNC(=O)c2c[nH]c3c(OC)cc(OC)cc3c2=O)cc1` it was -39%.
In the case of `CCC(C)CN1CCC(CO)(Cc2ccccc2Cl)CC1` (stereo not given) it was -7.29%; in that of `Cc1ccc(O)c(NC(=O)c2cc(-c3ccco3)on2)c1`, -60.7% (active); in that of `Cc1oc2ncnc(N3CCCCC3)c2c1C(=O)N1CCN(c2cccc(Cl)c2)CC1`, 2.67%.
Regarding `COc1ccc(-c2nc(C)c(CCNC(=O)c3ccc(C(F)(F)F)cc3)s2)cc1OC`, the activity change, negative = inhibition is 14.8%.
Next, `CCCC(=O)N1CCN(c2nc3c(OC)ccc(C)c3s2)CC1`: 0.538%; `CC(=O)Nc1cccc(NC(=O)c2ccc3c(c2)CCN3S(C)(=O)=O)c1`: 40.6%.
In the case of `O=C(OCCN1CCOCC1)C1(c2ccccc2)CCCCC1` it was -71.6% (active); in that of `COc1ccccc1-c1n[nH]nc1C1=CC(=O)CC(C)(C)C1`, -4.89%.
Consider `Cc1cc(F)ccc1NS(=O)(=O)c1ccc(-n2cccn2)cc1`, for which the activity change, negative = inhibition was -27.3%.
On to `Cc1ccsc1C(=O)OCC(=O)c1cc(C)n(CC2CCCO2)c1C` (stereo not given), for which the activity change, negative = inhibition was -75.9% (active).
In the case of `CCOc1ccc(CNCc2c(C(=O)O)c(C)n(Cc3cccc(OC)c3)c2C)cc1OC` it was -14.2%; in that of `CCc1ccc(NC(=O)c2sc3nc4c(cc3c2N)CN(CC)CC4)cc1`, -27.1%; in that of `CCOc1cc(-c2nnc(SCC(=O)NC3CCCC3)nc2-c2ccc(OC)c(OCC)c2)ccc1OC`, 24.6%.
Next, `Cc1ccc(-n2nnnc2CNC(=O)c2ccccc2C)cc1C`: -15.5%; `CC1=CC(=C(C#N)c2nc3ccccc3s2)C=C(C)N1c1ccc(F)cc1F`: -64.6% (active).
In the case of `CCOC(=O)CN1C(=O)C(O)(CC(=O)c2ccccn2)c2ccccc21` (stereo not given) it was 12.1%.
For the molecule `CCC(=O)c1cc(F)ccc1OCC(=O)Nc1ccc2c(c1)OCCO2`, the activity change, negative = inhibition was -17.8%.
In the case of `CCOC(=O)/C=C/C(=O)OCC(=O)NC(c1ccccc1)c1ccccc1` it was -66.5% (active); in that of `O=C(Nc1ccc(Cl)cc1)c1csc(C(O)c2cccc(C(F)(F)F)c2)n1` (stereo not given), -20.2%; in that of `CCOc1ccc(S(=O)(=O)c2cn(Cc3ccc(OC)cc3)c3ccc(F)cc3c2=O)cc1`, 5.49%.
As for `CCC1Oc2ccc(Cl)cc2N(CC(=O)O)C1=O` (stereo not given), the activity change, negative = inhibition is -13.4%.
For `CCN(CC)P(=O)(Oc1cccc(C)c1)N(CC)CC`, the activity change, negative = inhibition is -101% (active).
